# Screens from PubChem.
# An excerpt weighted towards active compounds, which were near 19% of everything screened.
# ELG1 repair inh – blocks ELG1-dependent DNA repair in HEK293T cells; AID 504467; Potency, µM (titrated, usually from 46.1 µM), most hits filed as inhibitors; HEK293T ELG1-luciferase reporter, luminescence, 16 h; DNA damage induced by 5-fluorouridine; hit rate 2.3% among 330,000; note: nearly all actives have a fitted effect of over 55% in size
#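 Cells (2,000 per well) received 5-fluorouridine plus test compound or DMSO and were incubated 16 hr at 37 °C, 5% CO2. Luciferase activity was read by luminescence 30 min after ONE-Glo addition; signal suppression marked inhibition of damage-induced ELG1 function.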
# DT40 TDP1 no CPT – qHTS for Inhibitors of human tyrosyl-DNA phosphodiesterase 1 (TDP1): qHTS in cells in absence of CPT; DT40 Tdp1-/- hTDP1 cells, no CPT, ATP luminescence, 48 h; Potency, µM (highest dose often 46.2 µM), usual class: inhibitors; hit rate 15% among 420,000; note: nearly all actives have a fitted effect of over 55% in size
#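 Chicken DT40 Tdp1-/- cells stably complemented with human TDP1 were seeded at 400 cells/well with DMSO in place of 20 nM camptothecin. After compound pinning, cells grew at least 48 hr at 37 °C; viability read by CellTiter-Glo luminescence.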
# Giardia killer – Giardia lamblia killing | activity change, % at 7.66 µM, hits read low | hit rate 0.15% among 340,000 | Giardia lamblia trophozoite viability; in the data active = activity change below about -80%; inconclusive = between about -30% and that limit;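 note: parasites exposed to compound for two days anaerobically before the ATP read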
#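 Killing of trophozoites was scored by loss of ATP luminescence after a 48 hrs anaerobic exposure to compounds at 37 deg C, using 100 cells per well.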
# TDP1 block – TDP1 (human) enzyme inhibition. recombinant TDP1, AlphaScreen DNA substrate cleavage. Potency, µM (highest dose often 130 µM), usual class: inhibitors. hit rate 0.28% among 350,000. Q9NUW8; note: nearly all actives have a fitted effect of over 40% in size
# Target sequence (Q9NUW8 whole entry, looked up): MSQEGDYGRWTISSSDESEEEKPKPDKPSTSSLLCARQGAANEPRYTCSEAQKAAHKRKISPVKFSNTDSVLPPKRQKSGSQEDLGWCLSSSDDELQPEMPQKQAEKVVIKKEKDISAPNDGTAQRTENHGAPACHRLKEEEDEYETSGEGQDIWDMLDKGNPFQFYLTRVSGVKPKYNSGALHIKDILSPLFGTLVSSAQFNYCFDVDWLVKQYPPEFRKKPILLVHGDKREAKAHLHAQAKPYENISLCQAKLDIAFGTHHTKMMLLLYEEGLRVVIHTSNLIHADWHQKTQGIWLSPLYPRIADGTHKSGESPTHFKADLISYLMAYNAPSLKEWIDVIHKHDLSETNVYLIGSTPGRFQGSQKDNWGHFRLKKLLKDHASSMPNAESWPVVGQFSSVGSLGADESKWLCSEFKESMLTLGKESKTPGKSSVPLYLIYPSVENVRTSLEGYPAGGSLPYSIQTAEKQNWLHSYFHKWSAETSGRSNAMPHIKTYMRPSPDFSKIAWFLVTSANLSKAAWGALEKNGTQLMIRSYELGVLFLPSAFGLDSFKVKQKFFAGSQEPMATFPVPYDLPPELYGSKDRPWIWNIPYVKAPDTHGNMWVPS
#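 Recombinant E. coli-expressed Tdp1 (1 nM) preincubated with compound 15 min at RT, then 5'-biotin/3'-phosphotyrosine-FITC DNA substrate (15 nM) added for 5 min. AlphaScreen beads (10 ug/ml) added, 10 min RT; tyrosine-FITC cleavage read as signal loss.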
# TDP1 cell CPT – growth inhibition of DT40 Tdp1-/-;hTDP1 cells with camptothecin (screen for TDP1 inhibitors); chicken DT40 Tdp1-/-;hTDP1 cells + 20 nM CPT, ATP luminescence, 48 h; Potency, µM (top dose mostly 46.2 µM), most hits filed as inhibitors; hit rate 12% among 420,000; note: nearly all actives have a fitted effect of over 55% in size
#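 Chicken DT40 Tdp1-/- cells complemented with human TDP1, 400 cells/well, exposed to compounds plus 20 nM camptothecin for at least 48 h at 37 C; viability read as ATP content by CellTiter-Glo luminescence.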
# IL-1B inflam inh – blocks inflammasome-driven IL-1 beta release; THP-1 LPS/ATP IL-1B secretion, AlphaLISA, 16 h; stronger effect = lower value; hit rate 4.7% among 360,000; activity change, % at 57.5 µM; AID 743279; in the data active = activity change below about -50%; inconclusive = mostly about -30% to -49%
#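 THP-1 cells pretreated 1 hr with compounds (up to 57.5 uM final), then stimulated with LPS (250 ng/mL final) plus ATP (1.25 mM final); secreted IL-1B measured by AlphaLISA after 16 hr, decreased signal indicating inhibition.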
# Hits are given with their value; - = inactive; ? = inconclusive; . = no result shown; [ ] = another dose, or the depositor's remark. Unless noted, calls come from the whole dose curve; as a rule, active = well fitted curve in the direction sought with a large enough effect; inconclusive = small, poorly fitted or top-dose-only effect, or another doubt; inactive = no such curve, though single readings can be large; an effect the other way counts as inactive or inconclusive.
SMILES,ELG1 repair inh,DT40 TDP1 no CPT,Giardia killer,TDP1 block,TDP1 cell CPT,IL-1B inflam inh
CC1CCCCN1C(=S)NC(=O)c1cccs1 (stereo not given),-,16.4µM,-,.,?,-
CCCCCn1nc(C(=O)OCc2nc(N)nc(Nc3ccccc3)n2)c2ccccc2c1=O,-,?,-,-,-,?
COc1ccc(NC(=S)N(CCc2c(C)[nH]c3ccc(C)cc23)Cc2cccs2)cc1,?,?,-,-,16µM,-56
Cn1c(=O)c2c(nc(-c3ccccc3)n2C)n(Cc2ccccc2)c1=O,-,21µM,-,-,16µM,-
COC(=O)[C@H](CCSC)NC(=O)c1cc2c(cn1)[nH]c1ccccc12,-,7.31µM,-,.,10.3µM,-80.2
Cc1ccoc1C(=O)N1CCCCC1C(=O)O (stereo not given),-,18µM,-,-,?,-
COc1ccc(CC(=O)N/N=C(\C)CC(=O)NCc2ccco2)cc1OC,-,-,-,.,-,-
COc1ccc(NC(=O)c2nc(C)c(C3(C)CC(c4cccnc4)=NO3)s2)cc1 (stereo not given),?,3.7µM,-,-,5.8µM,-
O=C(Oc1cccc2cccnc12)c1ccc(Br)o1,-,-,-,-,-,-
O=c1[nH]nc(SC2CCCCC2)c(=O)[nH]1,.,-,-,.,-,-
O=C(CNS(=O)(=O)c1c(Cl)cccc1Cl)OCc1csc(-c2ccccc2)n1,-,-,-,-,-,-
CCN(CCO)c1nc(SC)nc2c1sc1nc(-c3ccco3)c3c(c12)CCC3,?,-,-,-,-,-
CCOC(=O)c1cccc(NC(=O)CCn2c(-c3ccc(F)cc3)cc(C(=O)OCC)c2C)c1,.,13µM,.,-,21µM,.
Cc1ccc(NC(=O)c2cnn(-c3ccccc3)c2C)c(C)c1,?,?,-,.,?,-67
CC1(C)CC(N=c2cc(-c3ccccc3)oc3ccc(Cl)cc23)CC(C)(C)N1,?,5.8µM,?,-,5.17µM,-101.7
CC1=CC(=C(C#N)c2nc3ccccc3s2)C=C(C)N1CC1CCCO1 (stereo not given),?,?,-,-,?,-
COc1cc(-c2[nH]ncc2CN2CCN(Cc3cccs3)CC2)cc(OC)c1OC,-,20.6µM,-,-,18.4µM,-
CC(C)NC(=O)CC(=O)Nc1ccc2nc3n(c(=O)c2c1)CCCCC3,.,-,.,-,-,.
CCCCCNCC(=O)Nc1cccc(C(=O)Nc2cccc(C(F)(F)F)c2)c1,-,?,-,.,?,-101
COc1cccc(/C=C/C(=O)NCc2ccc(S(N)(=O)=O)cc2)c1,?,-,-,-,-,-
COc1ccc(C[C@@H]2CN3C(=NC[C@@H]3Cc3ccc(O)cc3)N2C[C@H](C)NC(=O)CCC2CCCCC2)cc1,-,5.2µM,-,.,5.8µM,?
COc1ccc(CN2CCC(C(=O)Nc3ccc(Oc4cccnc4)cc3)CC2)cc1,-,-,-,-,?,-
Cc1cccc(NC(=O)NCCOCCn2c(=O)oc3ccccc32)c1C,.,-,.,-,?,.
COC(=O)c1ccc2nc(C)cc(Nc3ccc(N(C)C)cc3)c2c1,-,?,-,-,-,-
Cc1ccc(S(=O)(=O)N2CCN(C(=O)c3ccccc3Cc3ccccc3)CC2)c(C)c1,-,?,-,-,?,-72
SMILES,ELG1 repair inh,DT40 TDP1 no CPT,Giardia killer,TDP1 block,TDP1 cell CPT,IL-1B inflam inh
Cc1noc(C)c1S(=O)(=O)N1CCC(C(=O)N2CCN(c3ccccc3)CC2)CC1,.,?,.,-,-,.
COC(=O)c1sccc1S(=O)(=O)N(CC(=O)Nc1ccccc1C)c1ccc(Cl)cc1,.,?,.,-,?,.
CC(C)CNC(=O)c1cccc2c(-c3cccc(C(N)=O)c3)coc12,.,?,.,.,23µM,-
Nc1nc(=S)c2ncn([C@H]3O[C@@H](CO)[C@@H](O)[C@@H]3O)c2[nH]1,.,.,.,-[21 µM],.,.
CN(C)S(=O)(=O)c1ccc(C(=O)Nc2nnc(SCc3ccccc3)s2)cc1,-,-,-,-,-,-
Cc1cc(C)cc(-n2ccnc2SCC(=O)Nc2ccc(C)c(Cl)c2)c1,.,18µM,.,-,16µM,.
CCCCn1c(N)c(N(CC)C(=O)CCNC(=O)NC23CC4CC(CC(C4)C2)C3)c(=O)[nH]c1=O,-,-,-,-,-,-
